Experiment in all cases: NCI-60 one-dose screen, 48 h (100 = growth as untreated, 0 = no growth, -100 = all killed)
What all share (conditions): 10 µM unless noted

Assay [1] concerns HCT-15 colon.
Assay [2] concerns HT29 colon.
Assay [3] deals with SNB-75 CNS.
The subject of assay [4] is SNB-19 CNS.
The test system of assay [5] is U251 CNS.
In assay [6] the test system is PC-3 prostate.
In assay [7] the test system is SK-MEL-5 melanoma.
In assay [8] the test system is LOX IMVI melanoma.
Assay [9] deals with SK-MEL-28 melanoma.

Each structure is given as a SMILES string. About 83,000 compounds went through this panel and 20% of them were active in at least one assay; those are over-represented in the sample as a whole.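 48-hour exposure, single concentration, 96-well plates; percent growth endpoint where 0 means no net growth. Active: below 10.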 Unmarked numbers belong to inactive results. The source made the active and inactive calls.

Turning to `C=C1C(=O)O[C@H]2[C@H]1CC/C(COC(=O)N[C@H](Cc1c[nH]c3ccccc13)C(=O)OC)=C\CC[C@@]1(C)O[C@@H]21`, the growth was 1.89% (active) in [1]; 14.9% in assay [2]; 82% in [3]; 66.7% in assay [4]; 72.7% in assay [5]; 57.3% in [6]. The results for the growth in [7], in assay [8] and in assay [9] were 39%, 13.7% and 9.69% (active), respectively.

As for `Cc1ccc(-c2nn(Cc3cn(-c4cc(C)nc5ccccc45)nn3)c3ncnc(N)c23)cc1`, the growth in assay [1] was 57%; in [2], 49.8%; in assay [3], 15.5%; in assay [4], 53.2%; in assay [5], 71.8%; in [6] it was 49%. The growth in assay [7] was 40.7%; in [8], 52.4%; in assay [9], 68.7%.

Turning to `COC(=O)[C@]12CC[C@@H](C)[C@H](C)[C@@H]1C1=CC[C@@H]3[C@@]4(C)C[C@@H](OC(C)=O)[C@H](OC(C)=O)[C@@](C)(COC(C)=O)[C@@H]4[C@H](O)C[C@@]3(C)[C@]1(C)CC2`, the growth in assay [1] was 7.64% (active); in assay [2], 2.23% (active); in assay [3], 34.6%; in assay [4] it was 24.2%; in assay [5], 7.43% (active); in assay [6], 4.25% (active). For the same molecule, the growth in assay [7] is -71.5% (active); in assay [8], 2.68% (active); in [9], 38.6%.

With `Cc1cc(N2CCCCC2)nc(N(CCCNc2ccnc3cc(Cl)ccc23)Cc2ccco2)n1`, the growth in [1] was 11.3%; in assay [2] it was 2.02% (active); in assay [3], 54.3%; in assay [4], 27.4%; in assay [5], 24.7%; in assay [6], 2.61% (active). For the same molecule, the results for the growth in [7], in assay [8] and in [9] were -91.8% (active), -34.7% (active) and -23.5% (active), respectively.

Regarding `CCC(CC)C(=O)OC(C)COc1ccc(C(C)(C)C)cc1` (configuration not stated), the growth in [1] was 109%; in assay [2], 71.7%; in [3], 94.8%; in assay [4], 103%; in [5], 90.1%; in assay [6], 73.2%. For the same molecule, the growth was 98.7% in assay [7], 106% in assay [8] and 101% in [9].

Consider `C[Si](C)(C)Cc1ccccc1`, for which the growth is 110% in [1]; 114% in assay [2]; 87.8% in assay [3]; 116% in assay [4]; 114% in assay [5]; 105% in assay [6]. Moreover, the growth is 108% in assay [7], 102% in assay [8] and 128% in assay [9].

`C[C@@H]1CCCCCCCCC[C@H](O)C(=O)C[C@@H](SC[C@@H](O)C(=O)O)C(=O)O1`: the growth was 87.3% in [1]; 82.1% in assay [2]; 95.2% in [3]; 102% in [4]; 89.4% in assay [5]; 83% in assay [6]. Moreover, the values for the growth in [7], in assay [8] and in assay [9] were 104%, 71.8% and 107%, respectively.

As to `CCC(c1ccc(OC)cc1)C(CC)c1ccc(O)c(CN2CCCCC2)c1` (configuration not stated), the growth in assay [1] is 33.6%; in assay [2], 24.7%; in assay [3], 94.5%; in assay [4], 90.6%; in [5] it was 72.8%; in assay [6], 54.3%. The values for the growth in assay [7], in assay [8] and in [9] were 30.6%, 75.9% and 41.6%, respectively.

As to `O=C1Nc2ccccc2/C1=C/c1cn(CCCn2c3ccccc3c(=O)c3ccccc32)c2ccccc12`, the growth in assay [1] was 82.3%; in assay [2] it was 91.8%; in assay [3], 69.7%; in assay [4] it was 98.2%; in [5] it was 93.3%; in assay [6], 62.5%. Further, the growth in assay [7] is 74.7%; in assay [8], 86%; in assay [9], 107%.

Turning to `c1cnc2[nH]cc(-c3csc(-c4cn(CCCN5CCCCC5)c5ccccc45)n3)c2c1`, the growth was 4.45% (active) in [1]; -55.8% (active) in assay [2]; 60.2% in [3]; 39.2% in assay [4]; 10.4% in assay [5]; 34.9% in assay [6]. In addition, the values for the growth in assay [7], in [8] and in assay [9] were -80.1% (active), -67.6% (active) and -68.4% (active), respectively.

`Cc1cc(N(CCNc2ccnc3cc(Cl)ccc23)Cc2ccco2)nc(Cl)n1`: the growth in [1] is 1.35% (active); in [2], -33.4% (active); in [3], -88.7% (active); in assay [4] it was 15.4%; in assay [5], -66.5% (active); in assay [6], -54.4% (active). Moreover, the growth was -63.4% (active) in assay [7], -64.8% (active) in [8] and -33.4% (active) in assay [9].

Turning to `COC(=O)[C@]12CC[C@@H](C)[C@H](C)[C@@H]1C1=CC[C@@H]3[C@@]4(C)C[C@@H](O)[C@H](O)[C@@](C)(CO)C4=CC[C@@]3(C)[C@]1(C)CC2`, the growth in assay [1] is -60.8% (active); in assay [2] it was -36.6% (active); in assay [3] it was -58.7% (active); in assay [4] it was -80.4% (active); in assay [5], -85.4% (active); in assay [6], -85.1% (active). The figures for the growth in assay [7], in assay [8] and in assay [9] were -98.6% (active), -100% (active) and -81% (active), respectively.

On to `Nc1ccc(Cl)cn1`, for which the growth in assay [1] is 98.6%; in assay [2], 96.9%; in assay [3], 80.2%; in assay [4], 107%; in assay [5] it was 94.3%; in assay [6], 90%. Besides, the growth in [7] was 103%; in [8] it was 92.7%; in [9], 110%.

Regarding `CCOC(=O)C/C(=C\c1ccccc1)C(C)=O`, the growth in [1] is 106%; in assay [2], 98.1%; in [3], 101%; in [4], 101%; in assay [5] it was 80.4%; in assay [6], 76.8%. Moreover, the growth in assay [7] was 106%; in [8], 108%; in [9], 111%.

With `Nc1nc2c3ccncc3cc(-c3cccc(Cl)c3)c2c2cnccc12`, the growth in assay [1] is 28.5%; in assay [2], 33.2%; in [3], 57%; in assay [4], 51.4%; in assay [5], 29.2%; in assay [6], 20%. Besides, the growth in assay [7] is 50.4%; in assay [8], -50.9% (active); in assay [9], 53.1%.

For `O=C(N/N=C/c1ccccc1SSc1ccccc1/C=N/NC(=O)c1ccccc1)c1ccccc1`, the growth in assay [1] is 21.6%; in assay [2], 43.3%; in assay [3], 65.8%; in [4], 44.8%; in assay [5], 34.1%; in assay [6] it was 40.2%. For the same molecule, the growth in assay [7] is 22.5%; in assay [8], 11.1%; in assay [9], 39.6%.

For `Cc1cc(N=O)cc(C(C)(C)C)c1O`, the growth in [1] was 101%; in assay [2], 85%; in assay [3] it was 87.7%; in [4] it was 98.7%; in assay [5], 88.6%; in [6] it was 74.5%. Also, the growth was 98.3% in assay [7], 98.3% in assay [8] and 106% in assay [9].

In the case of `C=C1C(=O)O[C@H]2[C@H]1CC/C(COC(=O)NCc1cc3ccccc3[nH]1)=C\CC[C@@]1(C)O[C@@H]21`, the growth was -4.13% (active) in assay [1]; -42.6% (active) in assay [2]; 62% in assay [3]; 58.8% in assay [4]; 54.6% in [5]; 38% in assay [6]. Moreover, the growth in [7] was 9.31% (active); in assay [8], -15.8% (active); in assay [9], -26.9% (active).

Turning to `COC(=O)[C@]12CC[C@@H](C)[C@H](C)[C@@H]1C1=CC[C@@H]3[C@@]4(C)C[C@@H](OC(C)=O)[C@H](O)[C@@](C)(COC(C)=O)[C@@H]4[C@H](O)C[C@@]3(C)[C@]1(C)CC2`, the growth is -79.4% (active) in assay [1]; -84.1% (active) in assay [2]; -81.1% (active) in assay [3]; -82.6% (active) in [4]; -94.2% (active) in [5]; -95.1% (active) in [6]. In addition, the values for the growth in assay [7], in assay [8] and in assay [9] were -99.9% (active), -100% (active) and -88.3% (active), respectively.

For the molecule `O=[N+]([O-])c1ccc(N/N=C(\C(=N/Nc2ccc([N+](=O)[O-])cc2[N+](=O)[O-])c2ccccc2)c2ccccc2)c([N+](=O)[O-])c1`, the growth in [1] is 84.3%; in assay [2] it was 63.5%; in assay [3], 99%; in assay [4], 102%; in [5], 36.4%; in assay [6] it was 85.2%. Also, the growth in assay [7] is 94.3%; in assay [8], 97.7%; in [9], 101%.

`COc1cnc2c(c1)C(=O)c1c-2n(CCCNCCN2CCOCC2)c(=O)c2cc([N+](=O)[O-])ccc12`: the growth is 0.784% (active) in assay [1]; 1.17% (active) in assay [2]; -4.98% (active) in [3]; 15.2% in assay [4]; -56.5% (active) in assay [5]; 15.7% in [6]. For the same molecule, the growth is -87.8% (active) in assay [7], -66.2% (active) in [8] and 47.5% in assay [9].

Consider `CN(C)c1ccc(N=C2C=CC(=O)C=C2)cc1`, for which the growth in [1] was 97.7%; in [2] it was 97.1%; in assay [3], 77.6%; in [4] it was 83.6%; in assay [5], 76.5%; in assay [6], 64.4%. Further, the growth in assay [7] is 87.2%; in assay [8] it was 80.6%; in [9], 97.4%.

Regarding `COc1cc(-c2cc3ncccc3c3nc(N)c4cccnc4c23)cc(OC)c1OC`, the growth in [1] is 21.5%; in assay [2] it was 4.14% (active); in [3], 6.07% (active); in assay [4] it was 44.5%; in [5], 18.9%; in assay [6], 22%. The growth in assay [7] is 15.8%; in [8] it was 24.1%; in assay [9], 62.7%.

For `Cn1c(=O)c2c(nc(Br)n2CC(=O)Nc2ccc(F)cc2)n(C)c1=O`, the growth in [1] was 115%; in assay [2], 97.8%; in [3], 83.4%; in assay [4], 97.5%; in assay [5], 100%; in [6] it was 75.5%. Moreover, the growth in assay [7] was 104%; in assay [8], 96.7%; in assay [9], 118%.

In the case of `Cc1ccc(C)c2c1CCC2C(C)C` (configuration not stated), the growth in assay [1] is 109%; in [2], 105%; in assay [3] it was 88.4%; in [4] it was 101%; in [5] it was 96.7%; in [6] it was 90.1%. Moreover, the growth is 98.5% in assay [7], 96% in [8] and 103% in assay [9].

For the molecule `Cc1cc(Cl)nc(N(CCCNc2ccnc3cc(Cl)ccc23)Cc2ccco2)n1`, the growth in assay [1] was 18.3%; in assay [2] it was 8.64% (active); in assay [3], 59.6%; in [4], 31.5%; in assay [5], 26.9%; in [6], 5.4% (active). The growth in [7] is -82.6% (active); in assay [8], 10.7%; in assay [9] it was 16.1%.

For `COC(c1ccccc1)(c1ccccc1)c1ccccc1`, the growth in assay [1] was 104%; in assay [2] it was 100%; in [3], 87.7%; in assay [4], 96%; in [5], 107%; in assay [6], 102%. Moreover, the growth in [7] is 103%; in [8] it was 99.2%; in assay [9], 109%.

`COc1ccc(/C=C/C(=O)NCC(C)O)cc1` (configuration not stated): the growth in assay [1] was 102%; in assay [2] it was 95.1%; in assay [3], 84.7%; in assay [4], 109%; in [5] it was 95.8%; in assay [6], 94.5%. Also, the growth in assay [7] was 101%; in assay [8], 97.2%; in assay [9] it was 102%.

(Values after PubChem BioAssay (NCI).)
